Spn MK inh – S. pneumoniae mevalonate kinase inhibition; purified MK, PK/LDH-coupled NADH absorbance 340 nm; inhibition, % at 10 µM; 65,000 tested, 0.48% active; AID 555;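 active = ranked among the strongest by inhibition in the single 10 µM screen, a fixed top-ranked set picked for dose follow-up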
Abs 340nm – compounds absorbing at 340 nm. compound absorbance at 340 nm, fold over control. fold change at 10 µM. 65,000 tested, under 10 active;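 active = at 10 µM dose, initial 340 nm absorbance at least 2 fold that of control wells; inactive = change under 2 fold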;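 note: initial absorbance extrapolated from kinetic A340 decline of NADH oxidation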
Spn DPM-DC inh – S. pneumoniae DPM-DC inhibition | purified DPM-DC, PK/LDH coupled NADH fluorescence | calls only at 10 µM | 65,000 tested, 0.49% active;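 active = the 320 compounds with the highest percent inhibition in the single-dose primary screen, excluding strongly autofluorescent ones, cut at about 32% in these data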;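 note: kinetic rate of NADH fluorescence loss reporting ADP formed by the decarboxylase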
Spn PMK inh – inhibitors of Streptococcus pneumoniae phosphomevalonate kinase; purified PMK, PK/LDH-coupled NADH absorbance 340 nm; inhibition, % at 10 µM; 65,000 tested, 0.49% active; AID 539;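 active = top-ranked compounds by inhibition in the single 10 µM screen, taking a fixed number of the strongest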;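 note: 0% = full reaction with DMSO carrier and 100% = background rate without enzyme reaction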
Fluor 339 460 – intrinsic fluorescence of library compounds, ex339/em460 – biochemical, MLSMR library, data from DPM-DC assay, artefact control, profiling panel | compound autofluorescence, ex339/em460 nm, NADH buffer; stronger effect = higher value; 1 = no-compound wells, NADH background | AID 709 | fluorescence fold increase at 10 µM | 65,000 tested, 5.5% active;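 active = at 10 µM, mean starting fluorescence two-fold or more over control wells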;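 note: signal is the first read of a kinetic run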
NADH enzymes – inhibition of NAD/NADH coupling enzymes, library profiling; AID 774; 65,000 tested, 0.02% active; coupled PK/LDH NADH assays, four targets; IC50, µM (top dose mostly 10 µM), for inactives: at the top dose inhibition;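 active = single-dose screening hits from any of four coupled enzyme assays that gave an IC50 when retested across doses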;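 note: the DPM-DC format reads NADH fluorescence rather than 340 nm absorbance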
* marks the source's active call; other numbers are inactive results; i = inactive; . = no result given; + = active, no number; [ ] = remark or other dose. Sampled rows, rich in hits. Any-hit rate of the full collection: about 6.5%.

SMILES	Spn MK inh	Abs 340nm	Spn DPM-DC inh	Spn PMK inh	Fluor 339 460	NADH enzymes
COc1ccccc1-c1nc(C#N)c(NCc2ccc(F)cc2)o1	12	1	.	12	3.9*	12%
Cc1cccn2c(=O)c3cc(C(=O)NC(C)C)c(=N)n(Cc4ccncc4)c3nc12	9	1	.	4	3.7*	7%
CCCCN(Cc1cc2cc(OC)ccc2[nH]c1=O)C(=O)COc1ccccc1	8	1	i	7	1.9	4%
CCOc1cc2[nH]c(=O)n(CCC(=O)N3CCN(c4ccccc4OC)CC3)c(=O)c2cc1OCC	7	1.1	i	8	1.3	5%
Cc1cccc(NC(=O)c2sc3nc(-c4ccc(F)cc4)cn3c2C)n1	8	1.1	.	14	4.5*	11%
CCOC(=O)c1cc2ccc(OC(=O)c3ccco3)cc2oc1=O	9	1.2	.	5	3.7*	7%
CCCc1cc(=O)oc2cc3occ(C)c3cc12	9	1.1	.	19	2.2*	14%
Clc1ccc2[nH]c3c(NCCN4CCOCC4)ncnc3c2c1	5	1.1	i	12	1.4	8%
COc1ccc2c(c1)c(C(=O)OCCN(C)C)c(C)n2C	9	1	i	10	1.1	6%
COCCCNC(=O)c1c(N)n(/N=C/c2cccnc2)c2nc3ccccc3nc12	6	1.1	.	11	2.3*	9%
N#Cc1nc(-c2ccco2)oc1NCc1cccnc1	16	1	i	20	2.1*	19%
COC(=O)c1ccc2c(c1)N(Cc1nc(-c3cccc(Cl)c3)oc1C)C(=O)C1CCCN21 (stereo unspecified)	0	1	i	7	2*	2%
Cc1noc(C)c1COC(=O)COc1ccc2c(C)cc(=O)oc2c1	0	1.1	i	0	1.6	4%
Nc1ccc(-c2nc3ccc(N)cc3o2)cc1	8	1.2	.	6	2.1*	7%
CCOc1ccccc1Nc1nc2ccccc2n2cnnc12	10	1.1	.	15	2.1*	13%
CCCCc1cc(=O)oc2cc(OCC(=O)N(CC)CC)c(Cl)cc12	8	1	i	16	1.5	5%
COc1cccc(-c2cn3nc(C)c(C)nc3n2)c1	10	1.1	i	13	3.1*	12%
COc1ccc(OC)c(CCNC(=O)CC2Oc3ccc(C)cc3NC2=O)c1 (stereo unspecified)	11	1	i	0	1.1	4%
Nc1ccc2[nH]ncc2c1	5	0.98	.	5	2.3*	4%
CCCCOc1ncnc2c1[nH]c1ccccc12	0	1.1	i	0	2.3*	3%
COc1ccc(-c2c(NC(C)=O)n(C)c3ccccc3c2=O)cc1	9	1.1	.	11	3.8*	10%
CCOC(=O)c1c(C)oc2c(CN3CCN(C)CC3)c(Br)c(OC)c(O)c12	7	1	i	14	1.1	7%
Cc1cccc(C)c1NC(=O)N1CCC(N2CCCCC2)CC1	0	0.99	i	17	1.1	6%
COc1cc(C2Nc3cccc4cccc(c34)N2)cc(OC)c1O	0	1	.	18	3.2*	2%
Cc1ccc2c(c1)-c1ccccc1S(=O)(=O)N2	10	1	.	0	3.7*	5%
SMILES	Spn MK inh	Abs 340nm	Spn DPM-DC inh	Spn PMK inh	Fluor 339 460	NADH enzymes
CCOC(=O)C1CCCN(C(=O)c2cnn3c(C(F)(F)F)cc(-c4ccccc4)nc23)C1 (stereo unspecified)	6	1.1	i	0	1.5	2%
Cc1cccn2c(=O)c3cc(C(=O)NCc4ccco4)c(=N)n(C(C)C)c3nc12	11	1	.	1	2.3*	6%
Nc1nncn1C(=O)CCc1ccccc1	10	1	i	1	1.1	7%
CN(C)c1ccc(C=NCCC2(O)CCOC(C)(C)C2)cc1 (stereo unspecified)	7	1.1	i	5	1	4%
Cc1c(C(=O)OC(C)CCN(C)C)oc2ccccc12 (stereo unspecified)	4	1	i	7	1.1	10%
CCC(=O)c1cccc2c1N=CC1=C(CC(C)(C)CC1=O)N2	18	1.1	i	11	1.1	11%
CC1CN(C(=O)c2cnn3c(C(F)F)cc(-c4ccccc4)nc23)CC(C)O1 (stereo unspecified)	5	1.1	i	9	1.8	5%
CCCOc1ccccc1C1NC(=O)NC(C)=C1C(=O)OCCOCC (stereo unspecified)	2	0.99	i	3	1.1	2%
CCOc1ccccc1C(=O)NCC(=O)OCC(=O)c1ccc2c(c1)OCCO2	0	1	i	26*	1.1	9%
N#CCCC12CCCCC1=Nc1ccccc12 (stereo unspecified)	8	1	i	0	1.1	3%
Clc1ccc(-c2nn3c(Cn4cnc5ccccc54)nnc3s2)c(Cl)c1	3	1	i	9	1.1	4%
Cc1cc(C(=O)OCC(=O)N(C)C2CCS(=O)(=O)C2)c(C)n1-c1ccccc1 (stereo unspecified)	1	1	i	9	1	3%
CN(c1ccc(Cl)cc1)c1cc(=O)n(C)c2ccccc12	2	1.1	i	5	1.3	3%
Cc1cc(C(=O)NCCC2=CCCCC2)c(C)o1	1	1.1	i	7	1.1	3%
c1csc(Cc2nc(-c3ccc(-n4cccc4)cc3)no2)c1	4	1	i	7	1.1	4%
CCCCOc1ncnc2c1[nH]c1ccc(F)cc12	0	1.1	i	12	2.7*	4%
CCOC(=O)c1sc(NC(=O)C2CC2)cc1C	4	1.1	i	0	1	3%
Cc1cc2cc(CN3C(=O)c4ccccc4C3=O)ccc2[nH]1	7	1	i	10	1.1	6%
Cc1ccc2nc3c(c(N)c2c1)CCN3c1ccccc1	1	1.1	.	3	3.7*	2%
Cc1ccc2c(c1)c1ncnc(N3CCC4(CC3)OCCO4)c1n2C	13	1.1	.	4	3.7*	9%
N#C/C(=C(/O)COC(=O)CCc1ccc(S(=O)(=O)N2CCOCC2)cc1)c1nc2ccccc2[nH]1	75*	1.1	i	20	1.5	34%
O=C(CCCn1c(=O)[nH]c2cc(Cl)ccc2c1=O)NCCCN1CCCC1=O	2	1	i	4	1	2%
Cc1cc(N2CCN(c3ccccn3)CC2)n2c(nc3ccccc32)c1C#N	12	1	i	3	2.2*	11%
Cn1c(-c2ccccc2)cc2c3no[n+]([O-])c3ccc21	7	1.1	i	9	1.1	7%
